Data reported in PubChem BioAssay (NCATS).
Unmarked numbers belong to inactive results. Results filed as inconclusive are left out. Entries that show only a call come without a potency. The source made the active and inactive calls. Unless noted, the call rests on the fitted dose curve; in most records, active means well fitted curve in the direction sought with a large enough effect; inconclusive means small, poorly fitted or top-dose-only effect, or another doubt; inactive means no such curve, though single readings can be large; an effect the other way counts as inactive or inconclusive. Starred links: 1 amine or outer side, 2 acyl side, 3 side chain; linkers in the order of their positions; H or OH if unused. Positions of bridges follow the written chain, without caps; N, C: chain ends. Non-standard residues stand in square brackets, D forms with d. Residues, ends and D or L forms follow the SMILES beside them. ξ: configuration not given here. *: point of attachment. X3 = C[C@@H](Oc1ccc([C@H](N[*:1])C(=O)[*:2])cc1)[C@]1(/C=C\C(=O)[*:3])CO1; d(aIle) = CC[C@H](C)[C@@H](N)C(=O)O; X2 = CC(C)[C@@H](O)C(C)C(=O)*; ξNMeF = CNC(Cc1ccccc1)C(=O)O; ξT = CC(O)C(N)C(=O)O; ξS = NC(CO)C(=O)O

Experiments:
[1] = UWB1.289 Cancer Cell Toxicity qHTS against the NCATS CANVASS Library (AID 1347347); further: nearly all actives have a fitted effect of over 60% in size
Outline: (§1)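 ATP content after 72 h treatment, detected by CellTiter-Glo luminescence (15min room-temperature development), reflects cell viability. Wells contained 1000 cells and received compounds at 11 concentrations.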

[2] = Panc-1005 Cancer Cell Toxicity qHTS against the NCATS CANVASS Library (AID 1347349); further: nearly all actives have a fitted effect of over 60% in size
Outline: as §1

[3] = UWB1.289-WTBRCA1 Cancer Cell Toxicity qHTS against the NCATS CANVASS Library (AID 1347354)
Outline: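 Luminescent ATP read-out (CellTiter-Glo, 15min at room temperature) measures survival after cells face an 11-point compound series for 72 hours at 37 degrees C/5% CO2.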

[4] = G06 Cancer Cell Toxicity qHTS against the NCATS CANVASS Library (AID 1347368); further: nearly all actives have a fitted effect of over 60% in size
Outline: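 Dog G06 glioma line, 500 cells/well; cpds pin-transferred, 11-pt; 72 hr, 37C/5% CO2; CellTiterGlo luminescence (ATP) endpoint.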

[5] = qHTS for Antimalaria activity screened against the NCATS CANVASS Library (AID 1347380);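 further: Plasmodium falciparum strain Dd2 asexual parasites grown in red blood cells; nearly all actives have a fitted effect of over 40% in size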
Outline: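 Dd2 strain, infected erythrocytes 2.5% Hct final / 0.3% parasitemia. 11-pt qHTS titration, 72 h, 37C, 5% O2, 5% CO2. Lysis buffer + SYBR Green, 18 h, fluorescence 485/535 nm.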

[6] = qHTS assay to identify inhibitors of the type 1 interferon - major histocompatibility complex class I in skeletal muscle: Counter screen cell viability and HiBit confirmation (AID 1347412); details: iHSKM muscle cells + IFN-b, HiBiT or CellTiter-Glo, 24 h; for activity change, negative = inhibition: at 45.9 µM (top of the series); further: potency means the concentration at half of the fitted maximal effect; on all read-outs here: nearly all actives have a fitted effect of over 60% in size
Outline: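 HLA-B*08:01–HiBiT knock-in immortalized human myoblasts (C25cl48) stimulated with 4.0 ng/ml human IFN-beta and dosed with compound in a 12-point 1:3 titration (top final 46 uM). After 24 hrs at 37 C, HiBiT lytic luminescence or CellTiter Glo ATP read out.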

[7] = biological target: Glutathione peroxidase 1 (Homo sapiens) (UniProt P07203); test: Primary qHTS Assay for Inhibitors of Recombinant Selenoprotein Glutathione Peroxidase 1 (GPX1) (AID 1845191); further: nearly all actives have a fitted effect of over 65% in size
Outline: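 Recombinant GPX1 (10 nM final) was preincubated with compound for 30 min at room temperature, then reacted with 1 mM GSH, 0.5 mM CHP, 0.5 mM NADPH and 100 nM glutathione reductase; NADPH fluorescence (340/450 nm) was read at 0 and 15 min.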

[8] = biological target: Glucocorticoid receptor (Homo sapiens) (UniProt P04150); test: GR-EFC Redistribution (AID 451; calls by dose curve; further: potency means the concentration at half of the fitted maximal effect); details: CHO-K1 GR-EFC translocation, beta-gal luminescence, 2 h
Outline: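 CHO-K1 cells stably expressing nuclear-localized β-gal enzyme acceptor and GR fused C-terminally to the enzyme donor fragment; ligand-driven nuclear translocation restores β-gal by complementation. Compounds titrated up to 46 uM final, 2 h at 37 °C; luminescence read.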

[9] = biological target: 3',5'-cyclic-AMP phosphodiesterase 4B (Homo sapiens) (UniProt Q07343); test: qHTS Assay for Inhibitors of PDE-IV (AID 607; active means well fitted activation curve with a large enough effect in the main read-out, with a control signal flat, not every such curve was filed as active)
Outline: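 ACTOne HEK293 cells carry a modified cAMP-gated CNG channel and express endogenous PDE4; plated 1000 cells/well, compounds up to 22.9 uM final. Membrane-potential dye fluorescence (ex 535/em 590) was read; parental cells received 10 uM forskolin + 100 uM RO 20-1724.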

Sequence of Glutathione peroxidase 1 (Homo sapiens) (P07203 whole entry, looked up): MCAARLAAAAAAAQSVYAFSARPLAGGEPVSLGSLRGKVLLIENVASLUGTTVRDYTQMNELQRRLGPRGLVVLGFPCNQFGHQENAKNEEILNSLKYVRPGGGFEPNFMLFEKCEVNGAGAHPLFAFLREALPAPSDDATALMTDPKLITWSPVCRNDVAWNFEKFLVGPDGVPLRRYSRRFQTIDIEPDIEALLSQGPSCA
Sequence of Glucocorticoid receptor (Homo sapiens) (P04150 whole entry, looked up, the tested form may be a part): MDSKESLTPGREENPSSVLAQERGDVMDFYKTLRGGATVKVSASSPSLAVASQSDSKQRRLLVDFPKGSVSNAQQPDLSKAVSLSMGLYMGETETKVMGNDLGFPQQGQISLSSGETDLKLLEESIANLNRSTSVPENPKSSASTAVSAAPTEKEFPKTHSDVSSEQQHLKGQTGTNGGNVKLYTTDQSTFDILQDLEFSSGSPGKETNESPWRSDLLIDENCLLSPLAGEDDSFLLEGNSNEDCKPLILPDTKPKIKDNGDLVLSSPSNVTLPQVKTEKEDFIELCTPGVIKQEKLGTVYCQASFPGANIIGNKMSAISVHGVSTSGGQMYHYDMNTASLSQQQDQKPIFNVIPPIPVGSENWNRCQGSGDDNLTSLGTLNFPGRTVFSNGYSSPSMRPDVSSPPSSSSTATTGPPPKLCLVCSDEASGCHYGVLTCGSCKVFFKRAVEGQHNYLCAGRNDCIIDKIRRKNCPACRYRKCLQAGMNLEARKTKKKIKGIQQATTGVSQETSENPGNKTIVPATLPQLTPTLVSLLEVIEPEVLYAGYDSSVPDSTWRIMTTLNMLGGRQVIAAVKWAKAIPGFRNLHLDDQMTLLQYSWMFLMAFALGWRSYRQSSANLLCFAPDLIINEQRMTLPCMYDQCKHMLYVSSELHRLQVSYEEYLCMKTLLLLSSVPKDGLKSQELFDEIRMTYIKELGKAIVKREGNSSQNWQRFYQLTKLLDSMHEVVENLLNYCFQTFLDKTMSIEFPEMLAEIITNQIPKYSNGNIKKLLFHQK
Sequence of 3',5'-cyclic-AMP phosphodiesterase 4B (Homo sapiens) (Q07343 whole entry, looked up): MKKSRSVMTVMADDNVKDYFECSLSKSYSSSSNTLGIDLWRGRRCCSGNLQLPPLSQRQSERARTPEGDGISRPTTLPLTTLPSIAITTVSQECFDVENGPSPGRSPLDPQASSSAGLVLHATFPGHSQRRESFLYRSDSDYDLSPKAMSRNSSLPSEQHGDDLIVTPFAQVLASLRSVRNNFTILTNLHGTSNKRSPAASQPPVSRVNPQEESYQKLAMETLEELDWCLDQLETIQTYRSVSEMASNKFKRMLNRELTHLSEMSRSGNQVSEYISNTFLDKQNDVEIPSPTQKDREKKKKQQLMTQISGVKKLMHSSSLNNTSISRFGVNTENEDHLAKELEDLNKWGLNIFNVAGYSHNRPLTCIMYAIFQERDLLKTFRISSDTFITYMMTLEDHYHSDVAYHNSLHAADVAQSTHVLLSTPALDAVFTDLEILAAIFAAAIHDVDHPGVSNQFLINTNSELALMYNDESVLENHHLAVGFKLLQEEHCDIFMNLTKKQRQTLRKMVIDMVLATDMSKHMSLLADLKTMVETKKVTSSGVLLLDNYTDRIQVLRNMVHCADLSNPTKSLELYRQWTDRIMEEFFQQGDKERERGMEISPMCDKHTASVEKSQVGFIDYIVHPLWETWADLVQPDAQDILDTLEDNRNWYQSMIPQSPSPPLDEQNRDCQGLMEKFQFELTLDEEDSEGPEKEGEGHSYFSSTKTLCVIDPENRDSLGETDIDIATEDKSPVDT

With `C=CC(C)(C)[C@@]12C[C@H]3C(=O)N/C(=C\c4cnc[nH]4)C(=O)N3[C@@H]1Nc1ccccc12` the Potency [1] was “inactive”, the Potency [2] was “inactive” and the Potency [3] was “inactive”. For the same compound, the Potency [4] was “inactive” and the Potency [5] was “inactive”.
In the case of `CC[C@H](C)[C@H]1NC(=O)[C@@H](NC(=O)C(C)[C@H](O)C(C)C)[C@@H](C)OC(=O)C2COC(=O)CNC(=O)/C=C\[C@]3(CO3)[C@@H](C)Oc3ccc(cc3)[C@H](NC1=O)C(=O)N(C)C(Cc1ccccc1)C(=O)NC(C(C)O)C(=O)N2` (stereo partly specified) (X2-T[d(aIle)][X3][ξNMeF][ξT][ξS]; ester 1-C; linker 3-6 via G), the Potency [2] is reported as “inactive” and the Potency [3] is reported as “inactive”.
For `CCC1/C=C/C=CCC(C)C(O)[C@@](C)(O)C(=O)C(C)C(O)C(C)C(=O)C(C)C(O)C(C)C=CC(=O)O[C@H]2C(C)C(CC1)O[C@]1(CCC(C)C(CC(C)O)O1)C2C` (stereo partly specified), the activity change, negative = inhibition ([6]; HiBiT) was -31.9% and the activity change, negative = inhibition ([6]; Viability) was -23.7%.
With `COc1cc(C)[nH]c(=O)c1CNC(=O)c1c(C)n([C@H](C)C2CCN(CC(F)(F)F)CC2)c2ccccc12` the Potency [7] was “inactive”.
In the case of `C[C@]12COC(=O)C[C@@H]1CC[C@@H]1[C@@H]2CC[C@@]2(C)[C@H]1CC[C@]2(C)O`, the Potency [7] is reported as “inactive”.
In the case of `COC12C(COC(N)=O)C3=C(C(=O)C(C)=C(N)C3=O)N1CC1C2N1C` (stereo unspecified), the Potency [7] is reported as “inactive”.
For `CC(C)[C@]12O[C@H]1[C@@H]1O[C@@]13[C@@]1(C)CCC4=C(COC4=O)[C@@H]1C[C@@H]1O[C@@]13C2=O`, the Potency ([6]; HiBiT) was 0.0497 µM (active) and the activity change, negative = inhibition ([6]; Viability) was 4.52%.
With `C[C@@H](C1CC[C@@]2(O)C3=CC(=O)[C@@H]4C[C@@H](O)[C@@H](O)C[C@]4(C)[C@H]3CC[C@]12C)[C@H](O)CCC(C)(C)O` (stereo partly specified) the Potency [7] was “inactive”.
With `CO[C@H]1CCC(O[C@H]2C[C@H]([C@]3(C)CC[C@]4(C[C@H](O)[C@@H](C)[C@@H]([C@@H](C)/C=C(\C)C(=O)[C@H](C)C[C@H](C)C(=O)O)O4)O3)O[C@]3(O[C@@H]([C@H]4O[C@@](O)(CO)[C@H](C)C[C@@H]4C)C[C@@H]3C)[C@@H]2C)O[C@@H]1C` (stereo partly specified) the Potency ([6]; HiBiT) was 12.5 µM (active) and the Potency ([6]; Viability) was 14 µM (active).
With `CC(C)(O)/C=C\C(=O)[C@](C)(O)[C@H]1[C@H](O)C[C@]2(C)[C@@H]3CC=C4[C@@H](C=C(O)C(=O)C4(C)C)[C@]3(C)C(=O)C[C@@]12C` the Potency [8] was greater than 9.22 µM, the Potency [9] was “inactive” and the Potency [7] was “inactive”. For the same compound, the Potency ([6]; HiBiT) was 6.25 µM (active) and the activity change, negative = inhibition ([6]; Viability) was 186%.
In the case of `C[C@@]12OC(=O)[C@]1([C@@H](O)[C@@H]1C=CCCC1)NC(=O)[C@@H]2CCCl`, the Potency ([6]; HiBiT) is reported as 0.176 µM (active).
For `COC(=O)[C@@]12OC[C@]34[C@H]([C@@H](O)[C@@H]1O)[C@@]1(C)CC(=O)C(O)=C(C)[C@@H]1C[C@H]3OC(=O)[C@H](OC(=O)/C=C(\C)C(C)C)[C@@H]24`, the Potency ([6]; HiBiT) was 0.0883 µM (active) and the activity change, negative = inhibition ([6]; Viability) was -8.02%.
Work on `C=C(C)[C@@H]1CCC(C)=C[C@H]1c1c(O)cc(CCCCC)cc1O` yielded an activity change, negative = inhibition ([6]; Viability) of 5.14%.
With `CC(=O)OC[C@H]1O[C@@H]([S-])[C@H](OC(C)=O)[C@@H](OC(C)=O)[C@@H]1OC(C)=O.CC[PH+](CC)CC.[Au]` the Potency ([6]; HiBiT) was 1.11 µM (active).
For `COC[C@H]1OC(=O)c2coc3c2[C@@]1(C)C1=C(C3=O)[C@@H]2CC[C@H](O)[C@@]2(C)C[C@H]1OC(C)=O`, the Potency [7] was “inactive”.
For `Cc1[nH]ncc1-c1cc2nc([C@@H]3CC4CCN3CC4)[nH]c(=O)c2s1`, the Potency [7] was “inactive”, the Potency ([6]; HiBiT) was 4.43 µM (active) and the activity change, negative = inhibition ([6]; Viability) was 15.9%.
In the case of `CC1(C)CC[C@]2(NC(=O)C(C)(F)F)CC[C@]3(C)[C@H](C(=O)C=C4[C@@]5(C)C=C(C#N)C(=O)C(C)(C)[C@@H]5CC[C@]43C)[C@@H]2C1`, the Potency [7] is reported as “inactive” and the Potency ([6]; HiBiT) is reported as 1.57 µM (active).
For `CC(N[C@H]1C[C@@H]1c1ccccc1)c1ccc2c(c1)OCCO2` (stereo partly specified), the Potency [7] was “inactive”.
In the case of `CC(=O)O[C@@]12CO[C@@H]1C[C@H](O)[C@@]1(C)C(=O)[C@H](O)C3=C(C)[C@@H](O)C[C@@](O)([C@@H](OC(=O)c4ccccc4)[C@H]21)C3(C)C`, the Potency [7] is reported as “inactive”.
In the case of `C[C@@H]1CC[C@@]2(OC1)O[C@H]1C[C@H]3[C@@H]4CC=C5C[C@@H](O[C@@H]6O[C@H](CO)[C@@H](O[C@@H]7O[C@@H](C)[C@H](O)[C@@H](O)[C@H]7O)[C@H](O)[C@H]6O[C@@H]6O[C@@H](C)[C@H](O)[C@@H](O)[C@H]6O)CC[C@]5(C)[C@H]4CC[C@]3(C)[C@H]1[C@@H]2C`, the Potency [7] is reported as “inactive”, the Potency ([6]; HiBiT) is reported as 22.2 µM (active) and the Potency ([6]; Viability) is reported as 17.6 µM (active).
For `CO/C1=C/C(C)=C\[C@@H](C)[C@@H](O)[C@@H](C)C/C(C)=C\C=C/[C@H](OC)[C@@H]([C@@H](C)[C@@H](O)[C@H](C)[C@@]2(O)C[C@@H](O)[C@H](C)[C@@H](C(C)C)O2)OC1=O`, the Potency [7] was “inactive”.
For `CCCCCCC(C)(C)c1cc(O)c2c(c1)OC(C)(C)C1CC=C(CO)C[C@H]21` (stereo partly specified), the Potency [7] was “inactive” and the Potency ([6]; Viability) was 35.2 µM (active).
